Inconclusive results are not listed. Activity calls are given as the source filed them. Calls come from the whole dose curve; as a rule, active = well fitted curve in the direction sought with a large enough effect; inconclusive = small, poorly fitted or top-dose-only effect, or another doubt; inactive = no such curve, though single readings can be large; an effect the other way counts as inactive or inconclusive.
What was measured:
[1] = qHTS for ATAD5 Agonist screened against the NCATS CANVASS Library (AID 1347367); conditions: HEK293T ATAD5-luciferase reporter, luminescence, 16 h; series mostly up to 46.1 µM;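 note: luciferase reporter driven by ATAD5 which rises upon DNA damage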
Procedure, shortened: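 Genotoxicity was scored as increased ATAD5-luciferase luminescence in HEK293T after 16hr of exposure, with cell viability measured by fluorescence beforehand in the same well.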

[2] = G06 Cancer Cell Toxicity qHTS against the NCATS CANVASS Library (AID 1347368); conditions: G06 dog glioma cells, viability ATP luminescence, 72 h; series mostly up to 46.1 µM; note: nearly all actives have a fitted effect of over 60% in size
Source text: Natural products and their derivatives continue to be wellsprings of nascent therapeutic potential. However, many laboratories have limited resources for biological evaluation, leaving their previously isolated or synthesized compounds largely or completely untested. To address this issue, the Canvass library of natural products was assembled (https://tripod.nih.gov/canvass), in collaboration with academic and industry researchers, for quantitative high-throughput screening (qHTS) across a diverse set of cell-based and biochemical assays. […] The library was formatted into 1536-well plates and evaluated in 50 qHTS (in an 11-pnt concentration series) bioassays with broad scope of disease-relevant mechanisms. The resulting data set from 50 different assays was then systematically analyzed to identify overall trends and specific natural products with interesting biological activities. […] This assay uses ATP (luminescence) content to measure the cytotoxiciy of compounds on G06 dog glioma cancer cell line. […]
Cancer Cell Toxicity qHTS protocol: for cell lines G06, J3T, and SDT. […] Luminescence signal was acquired via the ViewLux plate reader (PerkinElmer) using a clear emission filter, 2 sec exposure, and 1x binning settings.

[3] = MCF7 Cancer Cell Toxicity qHTS against the NCATS CANVASS Library (AID 1347369); conditions: MCF7 viability, ATP luminescence (CellTiter-Glo), 72 h; series mostly up to 46 µM
Procedure, shortened: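 This 72 hr qHTS scored MCF7 viability by CellTiterGlo luminescence, with 500 cells/well; bortezomib titration ran as control.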

[4] = qHTS for ATAD5 Antagonist screened against the NCATS CANVASS Library (AID 1347370); conditions: HEK293T-ATAD5-luc, 5-FUrd stimulated, luminescence, 16 h; series mostly up to 46.1 µM;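 note: HEK293T cells carrying an ATAD5 luciferase reporter co-treated with 10 µM 5-fluorouridine; nearly all actives have a fitted effect of over 65% in size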
Procedure, shortened: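 HEK293T-ATAD5 luc reporter, 2000 cells/well; 5hr attach; cpd + 10 uM 5-FUrd; 16hr 37C, 5% CO2. Readouts: CellTiter-Fluor fluorescence (1hr), then Amplite luciferase luminescence (30min RT).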

[5] = J3T Cancer Cell Toxicity qHTS against the NCATS CANVASS Library (AID 1347371); conditions: J3T dog glioma viability, ATP luminescence, 72 h; series mostly up to 46.1 µM
Procedure, shortened: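 Dog glioma J3T, 500 cells/well; cpd 11-pt qHTS; 72 hr, 37C/5% CO2; CellTiterGlo ATP luminescence readout.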

[6] = molecular target: Nuclear receptor subfamily 1 group I member 3 (Homo sapiens) (UniProt Q14994); test: qHTS for Constitutive Androstane Receptor (CAR) Antagonist screened against the NCATS CANVASS Library (AID 1347372); conditions: HepG2-hCAR-CYP2B6 luciferase, CITCO-stimulated antagonist mode; series mostly up to 46.1 µM;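 note: cells stimulated with 50 nM CITCO agonist so inhibition reflects antagonism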
Procedure, shortened: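 Luminescence readout (ONE-Glo, 30 min RT) of CYP2B6-2.2kb reporter in HepG2-hCAR cells after 24hr, 37C treatment with compound against 50 nM CITCO; CellTiter-Fluor viability read beforehand.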

[7] = 10-beta competent E. coli microbial cell viability qHTS against the NCATS CANVASS Library (AID 1347376); conditions: E. coli 10-beta viability, BacTiter-Glo ATP luminescence, overnight; series mostly up to 46.1 µM
Procedure, shortened: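 Luminescence from BacTiter-Glo ATP detection served as the viability read-out; bacteria (0.2 OD) had been incubated overnight at 37C with pin-transferred compounds at 11 concentrations.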

[8] = molecular target: Nuclear receptor subfamily 1 group I member 3 (Homo sapiens) (UniProt Q14994); test: qHTS for Constitutive Androstane Receptor (CAR) Agonist screened against the NCATS CANVASS Library (AID 1347373); conditions: HepG2-hCAR-CYP2B6 luciferase reporter, ONE-Glo luminescence; series mostly up to 46.1 µM;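 note: every well also contained 1.5 µM PK11195 alongside the test compound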
Procedure, shortened: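 Luciferase read-out (ONE-Glo, 30 min RT) of CYP2B6-2.2kb promoter activity in double-stable HepG2-hCAR cells after 24hr compound exposure with 1.5uM PK11195 present; viability measured first by CellTiter-Fluor.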

[9] = qHTS for Hypoxia signaling pathway (HIF-1) antagonists against the NCATS CANVASS Library (AID 1347374); conditions: HRE-bla ME-180 cells, HIF-1 beta-lactamase reporter, CoCl2; series mostly up to 38.3 µM;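 note: HRE-bla ME-180 cells stimulated with cobalt chloride to stabilize HIF-1alpha; nearly all actives have a fitted effect of over 60% in size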
Procedure, shortened: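 Beta-lactamase reporter under HRE control in ME-180 cells; CoCl2 stimulus (60 uM solution as added), compounds 11-pt qHTS, 17 h 37C. CCF4 dye 2 h RT, 460/530 nm emission. CellTiter-Glo viability in same wells.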

[10] = qHTS for Hypoxia signaling pathway (HIF-1) agonists against the NCATS CANVASS Library (AID 1347375); conditions: HRE-bla ME-180 cells, HIF-1 beta-lactamase reporter, 17 h; series mostly up to 38.3 µM
Procedure, shortened: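 Read-out: beta-lactamase FRET (CCF4-AM, ex 405, em 460 and 530 nm) after 2 h at room temperature. ME-180 cells stably carrying HRE-bla were treated 17 h at 37C with compounds in an 11-point concentration series.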

Measured: outcome

Sequence of Nuclear receptor subfamily 1 group I member 3 (Homo sapiens) (Q14994 whole entry, looked up): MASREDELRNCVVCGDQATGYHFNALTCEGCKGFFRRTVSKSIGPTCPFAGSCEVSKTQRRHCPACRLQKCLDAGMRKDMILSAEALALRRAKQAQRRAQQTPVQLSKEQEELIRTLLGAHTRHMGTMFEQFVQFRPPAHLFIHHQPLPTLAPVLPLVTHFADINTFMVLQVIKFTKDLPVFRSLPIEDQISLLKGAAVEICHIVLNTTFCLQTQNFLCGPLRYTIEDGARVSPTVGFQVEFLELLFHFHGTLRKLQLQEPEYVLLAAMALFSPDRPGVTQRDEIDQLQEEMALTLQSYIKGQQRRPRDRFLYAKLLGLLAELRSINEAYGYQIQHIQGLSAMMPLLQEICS

CC1=C2C(=O)O[C@@H](c3ccoc3)[C@]2(C)CCC1
inactive: [1] | [2] | [3] | [4] | [5] | [6] | [7]

C/C=C/C=C/C(CC(=O)O)Nc1ccc(C=O)cc1 (configuration not stated)
inactive: [1] | [2] | [3] | [4] | [5] | [6] | [8] | [9] | [10] | [7]

Reference: PubChem BioAssay (NCATS)
